Hits are enriched below; roughly 7.4% of the tested compounds scored in any of these assays.
NPC1 promoter act: qHTS Assay for NPC1 Promoter Activators; Potency, µM (series often up to 9.22 µM), usual class: activators; actives 2.4% (n = 320,000); Huh7 NPC1 promoter luciferase reporter, 24 h; AID 485313, 2010; further: nearly all actives have a fitted effect of over 60% in size
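Readout is luciferase luminescence, reflecting NPC1 promoter activation in stably transfected Huh7 cells after 24 h compound exposure at 37 °C in reduced-serum medium with 10% FBS.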
SMN2 splice enh: qHTS Assay for Enhancers of SMN2 Splice Variant Expression. HEK293 SMN2-luciferase splicing reporter, luminescence, 30-36 h. Potency, µM (doses to about 46.1 µM), actives largely listed as activators. actives 2.8% (n = 210,000). AID 1458, 2008; further: nearly all actives have a fitted effect of over 55% in size
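HEK293 cells carry an SMN2 minigene-luciferase reporter in which exon 7 inclusion puts luciferase in frame. Cells were seeded at 2000 cells/well, attached for 10-12 hours, then exposed to compounds for 30-36 hours at 37C before ONE-Glo luminescence.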
FLuc counter: qHTS profiling assay for firefly luciferase inhibitor/activator using purifed enzyme and Km concentrations of substrates (counterscreen for miR-21 project) | Luciferin 4-monooxygenase (Photinus pyralis), P08659 | purified FLuc, Km substrates, luminescence inhibition | Potency, µM (top dose mostly 57.5 µM), most hits filed as inhibitors | actives 6.9% (n = 360,000) | AID 588342, 2011; further: nearly all actives have a fitted effect of over 55% in size
Target sequence (P08659 whole entry, looked up): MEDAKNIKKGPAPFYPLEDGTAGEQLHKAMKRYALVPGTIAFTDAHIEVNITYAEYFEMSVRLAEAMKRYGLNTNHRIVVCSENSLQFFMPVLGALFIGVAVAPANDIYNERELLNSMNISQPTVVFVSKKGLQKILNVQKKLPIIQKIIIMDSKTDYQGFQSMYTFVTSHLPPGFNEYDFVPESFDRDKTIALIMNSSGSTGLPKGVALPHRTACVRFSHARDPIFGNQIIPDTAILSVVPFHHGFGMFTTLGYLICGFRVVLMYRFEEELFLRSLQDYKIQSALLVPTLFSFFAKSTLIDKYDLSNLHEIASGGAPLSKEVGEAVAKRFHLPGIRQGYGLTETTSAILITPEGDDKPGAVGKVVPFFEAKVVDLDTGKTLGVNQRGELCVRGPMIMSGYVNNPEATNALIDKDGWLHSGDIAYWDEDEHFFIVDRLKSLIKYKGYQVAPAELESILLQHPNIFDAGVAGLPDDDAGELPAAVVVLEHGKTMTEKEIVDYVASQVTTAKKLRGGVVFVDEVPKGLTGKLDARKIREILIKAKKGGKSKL
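Biochemical qHTS of compounds, final roughly 60 µM downward over six points, against 10 nM purified firefly luciferase using Km concentrations of substrates (10 uM D-luciferin, 10 uM ATP) in Tris acetate pH 7.5 buffer; luminescence output.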
Rab9 promoter act: qHTS Assay for Rab9 Promoter Activators | Huh7 Rab9 promoter-luciferase reporter, luminescence, 24 h | Potency, µM (series often up to 9.22 µM), most hits filed as activators | actives 2.8% (n = 320,000) | AID 485297, 2010; further: nearly all actives have a fitted effect of over 60% in size
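Luciferase signal after 10 min detection reagent at ambient indicates Rab9 promoter upregulation; stably transfected Huh7 cells were treated 24 h with compound in DMSO at 37 °C, 5% CO2.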
ELG1 genotoxic: qHTS screen for small molecules that induce genotoxicity in human embryonic kidney (HEK293T) cells expressing luciferase-tagged ELG1; actives 1.3% (n = 330,000); Potency, µM (series often up to 46 µM), most hits filed as activators; HEK293T ELG1-luciferase reporter, luminescence, 16 h; further: nearly all actives have a fitted effect of over 60% in size
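Cells (2,000/well) expressing the ELG1-luciferase fusion are dosed by pin tool and kept 16 hr at 37 °C, 5% CO2. Signal comes from ONE-Glo luciferase reagent after 30 min at room temperature.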
Luc counter: Counterscreen for Luciferase (Kinase-Glo TM) Inhibition | Luciferin 4-monooxygenase (Photuris pensylvanica), Q27757 | Kinase-Glo luciferase, ATP luminescence, 8 min | Potency, µM (series often up to 38.3 µM), hits mostly inhibitors | actives 0.28% (n = 200,000) | AID 1379, 2008; further: nearly all actives have a fitted effect of over 60% in size
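Luminescence was the read-out, taken after 8-minute incubation at ambient temperature. Luciferase turned over luciferin with 10 uM ATP in imidazole pH 7.2 buffer containing KCl, MgCl2, Tween 20 and BSA.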
A number is an active result; [ ] = remark or other dose. The call rests on the fitted dose curve; in most records, active means well fitted curve in the direction sought with a large enough effect; inconclusive means small, poorly fitted or top-dose-only effect, or another doubt; inactive means no such curve, though single readings can be large; an effect the other way counts as inactive or inconclusive.

Screening CC(=O)OC1CC(OC(C)=O)[C@]2(C)C(CC(=O)[C@]3(C)C2CC[C@@]2(C)C(C(=O)O)OC(=O)C4OC423)C1(C)C (stereo not given in full) returned SMN2 splice enh inactive and Luc counter inactive.
Screening Cc1nn(-c2ccc(C(=O)O)cc2)c(N)c1-c1ccccc1 returned NPC1 promoter act inconclusive, SMN2 splice enh 11µM, FLuc counter 3µM, Rab9 promoter act inconclusive, ELG1 genotoxic inconclusive and Luc counter inactive.
CCN(CC)c1ccc(-c2nn3c(-c4ccccc4OC)nnc3s2)cc1 was read as NPC1 promoter act inactive, SMN2 splice enh inactive, FLuc counter 19µM, Rab9 promoter act inactive, ELG1 genotoxic inactive and Luc counter inactive.
For CCC(=O)Nc1cc(-c2cc3ccccc3oc2=O)ccc1OC the results were NPC1 promoter act inconclusive, SMN2 splice enh 1.1µM, FLuc counter inactive, Rab9 promoter act 0.79µM, ELG1 genotoxic inconclusive and Luc counter inactive.
Screening CCc1ccc(-n2cccc2/C=C2/C(=N)N3C(=NC2=O)SN=C3S(C)(=O)=O)cc1 returned NPC1 promoter act inactive, SMN2 splice enh inactive, FLuc counter 17µM, Rab9 promoter act inactive, ELG1 genotoxic inactive and Luc counter inactive.
COc1ccc(Cc2nc(-c3ccc(-n4cccc4)cc3)no2)cc1OC was read as NPC1 promoter act inactive, SMN2 splice enh inactive, FLuc counter inactive, Rab9 promoter act inactive, ELG1 genotoxic 13µM and Luc counter inactive.
For CN(C)c1ccnc2sc(C(N)=O)c(N)c12 the results were NPC1 promoter act inactive, SMN2 splice enh inactive, FLuc counter inactive, Rab9 promoter act inactive, ELG1 genotoxic inactive and Luc counter inactive.
`CCCCNc1c(-c2cccc(-c3ccc(OC)cc3)c2)nc2ccc(C)cn12` gave NPC1 promoter act inactive, FLuc counter 9.53µM, Rab9 promoter act inactive and ELG1 genotoxic inactive.
C/C(=N\Nc1ccc(C(=O)O)cc1)c1ccc2c(c1)Nc1ccccc1S2 was read as NPC1 promoter act inconclusive, FLuc counter 2.13µM, Rab9 promoter act inconclusive and ELG1 genotoxic inactive.
Screening CN(C)c1ccc(NC(=O)c2cccc(C(=O)Nc3ccc(N(C)C)cc3)n2)cc1 returned NPC1 promoter act 2.8µM, SMN2 splice enh 14µM, FLuc counter 1.5µM, Rab9 promoter act 3.2µM, ELG1 genotoxic inactive and Luc counter inactive.
For CC(C)C[C@@H](CSc1ccc(Br)cc1)N1CCN(C)CCC1=O the results were NPC1 promoter act 3.55µM, FLuc counter 19µM, Rab9 promoter act inconclusive and ELG1 genotoxic inconclusive.
Screening O=C(N/N=C/c1ccccc1OC(=O)c1ccc2c(c1)OCO2)c1ccccc1 returned NPC1 promoter act inactive, FLuc counter inconclusive, Rab9 promoter act inactive, ELG1 genotoxic inconclusive and Luc counter inactive.
Screening O=S1(=O)N=C(Nc2ccc(N3CCOCC3)c(Cl)c2)c2ccccc21 returned NPC1 promoter act inconclusive, SMN2 splice enh 13µM, FLuc counter 5.4µM, Rab9 promoter act 3.5µM, ELG1 genotoxic inconclusive and Luc counter inactive.
Screening C=CCc1cc(/C=C/c2nc(O)c([N+](=O)[O-])c(=O)[nH]2)cc(OC)c1O returned NPC1 promoter act inactive, SMN2 splice enh inactive, FLuc counter 17µM, Rab9 promoter act inactive, ELG1 genotoxic inactive and Luc counter inactive.
Screening CCOC(=O)c1c(C)[nH]c(C=Nc2ccc(OC)cc2)c1O returned NPC1 promoter act 4µM, SMN2 splice enh 11µM, FLuc counter 21µM, Rab9 promoter act 2.2µM, ELG1 genotoxic inconclusive and Luc counter inactive.
For COc1ccc(/C=C/C(=O)c2ccc(Cl)cc2)c(OC)c1 the results were NPC1 promoter act inactive, SMN2 splice enh inactive, FLuc counter 2.13µM, Rab9 promoter act inactive, ELG1 genotoxic inconclusive and Luc counter inactive.
`CN1CCC[C@@H]1c1cccnc1` gave SMN2 splice enh inactive.
For Cc1c(Cl)cccc1-c1ccc(/C=C(\C#N)c2nc3ccccc3[nH]2)o1 the results were SMN2 splice enh inactive and FLuc counter inconclusive.
Screening Cc1cccnc1NC(=O)Nc1cccs1 returned NPC1 promoter act inactive, SMN2 splice enh inactive, FLuc counter 12µM, Rab9 promoter act inactive, ELG1 genotoxic inactive and Luc counter inactive.
`O=C(/C(=C/c1ccc(Cl)cc1)c1nc2ccccc2[nH]1)c1cccs1` gave NPC1 promoter act inactive, SMN2 splice enh inactive, FLuc counter inconclusive, Rab9 promoter act inactive, ELG1 genotoxic inconclusive and Luc counter inactive.
Screening CCN1c2ccccc2-c2nc(SCC(=O)NCc3ccc(C)cc3)ncc2S1(=O)=O returned FLuc counter inactive.
`C[C@H]1CC[C@@H]2N(C1)C[C@H]1[C@@H]3C[C@H]4[C@@H](C/C(=N\O)[C@H]5C[C@@H](O)CC[C@@]54C)[C@@H]3CC[C@H]1[C@]2(C)O` gave SMN2 splice enh inactive and Luc counter inactive.
For CCC(C)NC(=O)Cn1c(=O)ccc2cc(S(=O)(=O)N3CCCC3)ccc21 (stereo not given) the results were FLuc counter inactive.
Screening COc1cc(C(=O)Nc2cc3c(cc2C)n(C)c(=O)c(=O)n3C)cc(OC)c1OC returned SMN2 splice enh inactive and FLuc counter inactive.
For Cc1ccc(-c2cc(=O)c3cc(F)ccc3[nH]2)cc1 the results were NPC1 promoter act inactive, SMN2 splice enh inconclusive, FLuc counter 27µM, Rab9 promoter act inactive, ELG1 genotoxic inactive and Luc counter inactive.
`Cc1ccc(N[C@H](c2ccccc2)c2ccc3cccnc3c2O)cc1` gave SMN2 splice enh inactive[9.22 µM] and Luc counter inactive[7.66 µM].
CCN(CC)c1ccc(/C=N/NC(=O)c2cc(C)nc3ccccc23)cc1 was read as NPC1 promoter act inactive, FLuc counter inconclusive, Rab9 promoter act inactive and ELG1 genotoxic inactive.
For CC(=O)Nc1ccc2nc3c(=O)n(C)c(=O)n(C)c3nc2c1C the results were SMN2 splice enh inactive and FLuc counter inactive.
`COCc1cc(=O)[nH]c(Nc2nc3ccc(C)cc3o2)n1` gave NPC1 promoter act inactive, SMN2 splice enh inactive, FLuc counter 17µM, Rab9 promoter act inactive, ELG1 genotoxic 23µM and Luc counter inactive.
Cc1cccnc1NC(=O)Cn1nc(-c2ccccc2)oc1=S was read as NPC1 promoter act 3.2µM, SMN2 splice enh 3.2µM, FLuc counter inactive, Rab9 promoter act 1.3µM, ELG1 genotoxic inconclusive and Luc counter inactive.
`CCC(Sc1nc2ncccc2o1)C(=O)Nc1ccc(OC)c(OC)c1` (stereo not given) gave FLuc counter inactive.
`COc1ccc(OC)c(NC(=O)c2cnn(-c3ccc(C)cc3)c2C2CCNCC2)c1` gave FLuc counter inactive.
Screening O=C(CSc1ccccc1C(=O)O)Nc1ccc2c(c1)OCO2 returned NPC1 promoter act inactive, FLuc counter inconclusive, Rab9 promoter act inactive and ELG1 genotoxic inactive.
COc1cc(C)cc(OC)c1/C=C\C(=O)O was read as SMN2 splice enh inactive[9.22 µM] and Luc counter inactive[7.66 µM].
